Assay outcomes (PubChem BioAssay)
Hits are enriched below; roughly 9.3% of the tested compounds scored in any of these assays.
Rab9 prom act – activators of Rab9 promoter; Huh7 Rab9 promoter-luciferase reporter, luminescence, 24 h; Potency, µM (doses to about 9.22 µM), for inactives: top-dose activation, negative = inhibition, actives largely listed as activators; 320,000 compounds, 2.8% hits; AID 485297; further: % of control where 0% means no effect; nearly all actives have a fitted effect of over 60% in size
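Promoter activation is measured as luciferase luminescence in Huh7 cells stably transfected with a Rab9 promoter–luciferase construct, following 24 h compound exposure at 37 °C and 10 min reagent incubation at ambient temperature.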
SMN2 splice up – SMN2 splice variant enhancement | HEK293 SMN2-luciferase splicing reporter, luminescence, 30-36 h | Potency, µM (highest dose often 46.1 µM), without a hit: at the highest dose activity change, positive = activation, usual class: activators | 210,000 compounds, 2.8% hits | AID 1458; further: % of control where 0% means no effect; nearly all actives have a fitted effect of over 55% in size
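qHTS luciferase splicing reporter: luminescence rises when SMN2 exon 7 is included in transfected HEK293 cells. Compound exposure lasted 30-36 h at 37C, with 4.5 mM final sodium butyrate as control, followed by a ONE-Glo read.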
ELG1 repair inh – ELG1-dependent DNA repair inhibition | 330,000 compounds, 2.3% hits | AID 504467 | HEK293T ELG1-luciferase reporter, luminescence, 16 h; DNA damage induced by 5-fluorouridine | Potency, µM (highest dose often 46.1 µM), without a hit: at the top dose activity change, negative = inhibition, most hits filed as inhibitors; further: on the % scale 0 is the no-effect control and ±100 the full control effect; nearly all actives have a fitted effect of over 55% in size
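DMSO vehicle served as the neutral condition. Each well held 2,000 cells given 5-fluorouridine plus compound; after 16 hr at 37 °C/5% CO2, ONE-Glo was added and luciferase measured 30 min later.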
FLuc modulator – inhibits or activates purified firefly luciferase, miR-21 counter-screen; 360,000 compounds, 6.9% hits; Potency, µM (series often up to 57.5 µM), without a hit: top-dose activity change, negative = inhibition, hits mostly inhibitors; P08659; purified FLuc, Km substrates, luminescence inhibition; AID 588342;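 further: plate controls were vehicle for no effect and reference inhibitor for full effect; nearly all actives have a fitted effect of over 55% in size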
Target sequence (P08659 whole entry, looked up): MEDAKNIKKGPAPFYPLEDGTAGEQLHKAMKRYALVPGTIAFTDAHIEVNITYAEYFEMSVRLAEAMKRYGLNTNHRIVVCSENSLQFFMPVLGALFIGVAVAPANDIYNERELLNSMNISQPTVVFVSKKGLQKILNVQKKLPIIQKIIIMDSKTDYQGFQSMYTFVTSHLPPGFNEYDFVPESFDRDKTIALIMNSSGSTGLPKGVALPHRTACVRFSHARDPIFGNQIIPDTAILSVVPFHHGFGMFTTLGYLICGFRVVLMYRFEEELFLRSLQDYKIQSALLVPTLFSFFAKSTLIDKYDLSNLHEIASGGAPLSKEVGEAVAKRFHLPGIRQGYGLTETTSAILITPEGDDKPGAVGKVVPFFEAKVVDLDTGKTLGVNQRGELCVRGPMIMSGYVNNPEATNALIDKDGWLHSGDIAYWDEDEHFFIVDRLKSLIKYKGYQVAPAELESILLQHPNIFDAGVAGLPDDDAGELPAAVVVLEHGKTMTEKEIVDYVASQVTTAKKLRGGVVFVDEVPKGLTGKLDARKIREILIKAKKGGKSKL
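Purified P. pyralis luciferase (10nM final) with 10uM D-luciferin and 10uM ATP (Km levels) in 50mM Tris acetate pH 7.5, 10mM Mg acetate, 0.01% Tween-20, 0.05% BSA; qHTS 6-point titration, ~60 µM downward; luminescence read.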
NPC1 prom act – activators of NPC1 promoter. Huh7 NPC1 promoter luciferase reporter, 24 h. Potency, µM (titrated, usually from 9.22 µM), for the others: at the top dose activation, hits mostly activators. 320,000 compounds, 2.4% hits; further: % of control where 0% means no effect; nearly all actives have a fitted effect of over 60% in size
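In 1536-well qHTS, Huh7 cells harboring an NPC1 promoter–luciferase construct received compound for 24 h; activation was quantified by luminescence following luciferase reagent addition.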
ELG1 genotox – inducers of genotoxicity in HEK293T ELG1-luciferase cells; Potency, µM (doses to about 46 µM), without a hit: top-dose activity change, positive = activation, hits mostly activators; 330,000 compounds, 1.3% hits; HEK293T ELG1-luciferase reporter, luminescence, 16 h; further: % of control where 0% means no effect; nearly all actives have a fitted effect of over 60% in size
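Cells (2,000/well) expressing the ELG1-luciferase fusion are dosed by pin tool and kept 16 hr at 37 °C, 5% CO2. Signal comes from ONE-Glo luciferase reagent after 30 min at room temperature.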
* marks the source's active call; other numbers are inactive results; ? = inconclusive; nt = not tested or not shown; [ ] = remark or other dose. The call rests on the fitted dose curve; in most records, active means well fitted curve in the direction sought with a large enough effect; inconclusive means small, poorly fitted or top-dose-only effect, or another doubt; inactive means no such curve, though single readings can be large; an effect the other way counts as inactive or inconclusive. Potency means the concentration at half of the fitted maximal effect.

SMILES	Rab9 prom act	SMN2 splice up	ELG1 repair inh	FLuc modulator	NPC1 prom act	ELG1 genotox
COc1cc(/C=C/C(=O)Oc2coc(CSc3ncccn3)cc2=O)cc(OC)c1OC	-1%	10%	?	-6%	-2%	-2%
Cc1cc(C(=O)Cn2nnc3ccccc3c2=O)c(C)n1-c1ccccc1F	0.4µM*	11µM*	?	0.34µM*	0.45µM*	?
O=C(NCCc1ccc(F)cc1)c1cc2ccccc2oc1=O	-1%	nt	3%	-3%	-5%	26%
Nc1ccccc1N=Nc1c(S(=O)(=O)O)cc2cc(S(=O)(=O)O)cc(O)c2c1O	nt	-1%[9.22 µM]	nt	nt	nt	nt
Cc1ccccc1NC(=O)c1ccc2c(c1)N(C)CCS2	?	nt	?	11µM*	?	?
CC(CCn1cccn1)NC(=O)c1cc(COc2ccc(F)cc2Cl)on1 (configuration not stated)	2%	nt	?	17µM*	-2%	1%
O=C(CN1C(=O)NC2(CCCCCCC2)C1=O)NCc1ccccc1	nt	nt	28%	nt	nt	4%
CCOC(=O)c1sc2nc(CSc3ccccc3)nc(N3CCCN(C)CC3)c2c1C	-39%	-7%	?	-3%	-4%	-15%
CSc1ccc(CCNC(=O)c2c(C)oc3ncn(C)c(=O)c23)cc1	nt	nt	nt	-2%	nt	nt
Cc1cc(C)c(C)c(OCC(=O)Nc2ccc(S(=O)(=O)Nc3nc(C)cc(C)n3)cc2)c1	nt	-12%	nt	?	nt	nt
O=C(Nc1cccc(-c2nnc(-c3ccccc3)o2)c1)C1CC1	0%[1.84 µM]	-9%	?	?	19%	6%
O=C1CN(C(=O)c2ccc(Br)o2)C(c2ccccc2)c2cc(Cl)ccc2N1 (configuration not stated)	-13%	-4%	21µM*	0%	6%	-9%
CCOc1ccc(NS(=O)(=O)c2ccc(C(=O)N3CCN(c4ncccn4)CC3)cc2)cc1	-4%	-83%	7.3µM*	-12%	-7%	-12%
COc1ccc(Nc2nc(N)nc(CSc3nc(C)cc(C)n3)n2)cc1	-9%	nt	-2%	-20%	-5%	9%
Cc1ccc2c(=O)cc(C(=O)Nc3nnc(C)s3)oc2c1	nt	3%	nt	-3%	nt	nt
N/C(=N\OC(=O)COc1ccc2ccccc2c1Br)c1ccncc1	2%	1%	?	21µM*	11%	?
Cc1ccc(CNC(=O)CSc2nnc(CNC(=O)c3ccccc3)o2)cc1	9%	nt	3%	0%	-2%	-2%
Cc1ccc(S(=O)(=O)NCc2ccccc2)cc1C(=O)NC1CCC(C)CC1 (configuration not stated)	1.3µM*	nt	?	?	?	?
Fc1cccc2sc(N3CCCCC3)nc12	?	?	?	19µM*	?	13µM*
CC1CCc2c(sc(NC(=O)c3ccco3)c2C(=O)O)C1 (configuration not stated)	-49%	nt	?	7.6µM*	?	10%
Cc1ccc(NC(=O)Cn2cc(S(=O)(=O)NC(C)C)c(S(=O)(=O)NC(C)C)c2)cc1Cl	nt	nt	nt	4%	nt	nt
CC(NS(=O)(=O)c1ccc(NC(=O)N2CCCCC2)cc1)c1ccccc1 (configuration not stated)	-1%	nt	?	0%	-2%	-2%
CCc1cc2c(=O)c(-c3cscn3)coc2cc1O	26%	21%	?	?	26%	13µM*
COc1cc(OC)cc(N2C(=O)CSC23C(=O)Nc2ccccc23)c1 (configuration not stated)	nt	nt	nt	6%	nt	nt
CN(C)c1ccc(CN(CC2CCCO2)C(=O)COc2ccc(Cl)cc2)cc1 (configuration not stated)	nt	-6%	nt	-2%	nt	nt
SMILES	Rab9 prom act	SMN2 splice up	ELG1 repair inh	FLuc modulator	NPC1 prom act	ELG1 genotox
CCOC(=O)c1c(-c2ccc(C)cc2)csc1NC(=O)c1nc(SCC)ncc1Cl	nt	4%	nt	-1%	nt	nt
CCOC(=O)N1CCC(NC(=O)CSCc2nc(-c3cccc(OC)c3)oc2C)CC1	-20%	-70%	12µM*	6%	-10%	-9%
CCc1ccc(NC(=O)CSc2nnc(CNC(=O)c3ccc(OC)cc3)o2)cc1	-1%	nt	0%	?	2%	2%
O=C(NCc1ccc(Cl)cc1)C(=O)NCC(c1cccnc1)N1CCN(c2ccc(F)cc2)CC1 (configuration not stated)	-2%	-80%	12µM*	-7%	-10%	-12%
COC(=O)c1ccc(OCC2c3cc(OC)c(OC)cc3CCN2C(=O)c2ccccc2C)cc1 (configuration not stated)	nt	nt	nt	-9%	nt	nt
O=C(c1cc(C(F)(F)F)cc(C(F)(F)F)c1)N1CCC2(CC1)CCN(c1ccncc1)CC2	nt	-23%	nt	nt	nt	nt
Cc1cc(OCC(F)(F)C(F)(F)C(F)(F)C(F)F)nc(N)n1	-5%	5%	?	17µM*	-5%	5%
CCCCn1nnnc1SCC(=O)Nc1sc2c(c1C#N)CCCC2	-3%	-22%	?	-10%	19%	-5%
CCOc1ccc(C(=O)/C=C/c2ccccc2C(F)(F)F)cc1	10%	-11%	?	5.4µM*	14%	1%
Cc1cccc(C)c1NC(=O)C1CCCN1S(=O)(=O)c1ccc2c(c1)n(C)c(=O)c(=O)n2C (configuration not stated)	-1%	nt	2%	-1%	-3%	0%
Cn1ncc(Br)c1C(=O)Nc1ccc(Br)cn1	-2%	23%	13%	4%	18%	-2%
CCOC(=O)C(C)N1C(=O)S/C(=C/c2ccc3c(c2)n(C)c(=O)n3C)C1=O (configuration not stated)	20%	8%	3%	-1%	-6%	?
N/C(=N\OC(=O)C1CCCCC1)c1cccc([N+](=O)[O-])c1	24%	10%	?	11µM*	11%	?
CS(=O)(=O)c1ccc(C(=O)Nc2cccc(-c3nc4ccccc4[nH]3)c2)cc1	1%	nt	-18%	24µM*	-8%	-4%
COC(=O)/C(=C\c1ccc2c(c1)c1ccccc1n2C)NC(=O)c1ccccc1	-5%	-14%[1.84 µM]	21µM*	-3%	-1%	-7%
COC(=O)Nc1nnc(-c2ccc(OC)cc2)s1	2.8µM*	nt	?	8.5µM*	2.5µM*	16µM*
COc1ccc(-c2cc(C(=O)Nc3c(C)n(C)n(-c4ccccc4)c3=O)c3ccccc3n2)c(OC)c1	0%	nt	10µM*	-3%	14%	-11%
CCCCCCCN1CCC(=O)N([C@H](CO)CC(C)C)CC1	2%	nt	7%	-1%	-4%	3%
Nc1nc(SCC(=O)c2cc(F)ccc2F)n[nH]1	-1%	-1%	12%	-1%	1%	1%
Cc1cccc2sc(NC(=O)CCNS(=O)(=O)c3cccs3)nc12	5%	1%	?	-1%	-10%	-8%
COc1cccc(/C=C2\CCC(C3CCCC3)C2=O)c1 (configuration not stated)	?	nt	?	1.7µM*	?	?
